This is a sample that favours compounds with a hit; in the whole collection about 3.6% have one here.
CRE-bla Fsk = alters forskolin-stimulated CRE reporter signaling in CHO cells; CHO CRE-bla reporter (cAMP response element driving beta-lactamase), forskolin EC10, beta-lactamase ratio; Potency, µM (titrated, usually from 38.2 µM), for inactives: top-dose activity change, negative = inhibition, most hits filed as activators; hit rate 2.5% among 71,000; AID 662; active = well fitted activation curve with a large enough effect in the signal ratio, with a control signal flat, not every such curve was filed as active; inconclusive = small, poorly fitted or top-dose-only effect, or effect the other way, or a change in a side signal; the % refers to the signal ratio; note: % of control where 0% means no effect
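qHTS titration format; CRE-bla CHO reporter; stimulus EC10 NKH 477, a water-soluble forskolin. Read: CCF4 460/530 nm ratio. Potency expressed as AC50 for activators or inhibitors.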
Hsp90 Hop PPI = changes Hsp90-Hop TPR2A binding signal, up or down. AlphaScreen TPR2A-His6 binding biotin-Hsp90 C-terminal peptide. Potency, µM (top dose mostly 57 µM), for inactives: at the top dose activity change, negative = inhibition. hit rate 0.44% among 71,000; active = well fitted curve in either direction with a large enough effect; inconclusive = small, poorly fitted or top-dose-only effect, or another doubt; note: % is set by controls: 0 for no effect and ±100 for the full control effect
Tau fil binding = binders of human tau filaments | AID 596 | recombinant tau filaments, thioflavin S fluorescence, 15 h; filaments grown with octadecylsulfate alongside compound | hit rate 2% among 71,000 | Potency, µM (titrated, usually from 57.1 µM), without a hit: at the highest dose activity change, negative = inhibition | P10636;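 note: % is set by controls: 0 for no effect and ±100 for the full control effect; actives lower thioflavin S fluorescence by blocking filaments or displacing dye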
Target sequence (P10636 whole entry, looked up): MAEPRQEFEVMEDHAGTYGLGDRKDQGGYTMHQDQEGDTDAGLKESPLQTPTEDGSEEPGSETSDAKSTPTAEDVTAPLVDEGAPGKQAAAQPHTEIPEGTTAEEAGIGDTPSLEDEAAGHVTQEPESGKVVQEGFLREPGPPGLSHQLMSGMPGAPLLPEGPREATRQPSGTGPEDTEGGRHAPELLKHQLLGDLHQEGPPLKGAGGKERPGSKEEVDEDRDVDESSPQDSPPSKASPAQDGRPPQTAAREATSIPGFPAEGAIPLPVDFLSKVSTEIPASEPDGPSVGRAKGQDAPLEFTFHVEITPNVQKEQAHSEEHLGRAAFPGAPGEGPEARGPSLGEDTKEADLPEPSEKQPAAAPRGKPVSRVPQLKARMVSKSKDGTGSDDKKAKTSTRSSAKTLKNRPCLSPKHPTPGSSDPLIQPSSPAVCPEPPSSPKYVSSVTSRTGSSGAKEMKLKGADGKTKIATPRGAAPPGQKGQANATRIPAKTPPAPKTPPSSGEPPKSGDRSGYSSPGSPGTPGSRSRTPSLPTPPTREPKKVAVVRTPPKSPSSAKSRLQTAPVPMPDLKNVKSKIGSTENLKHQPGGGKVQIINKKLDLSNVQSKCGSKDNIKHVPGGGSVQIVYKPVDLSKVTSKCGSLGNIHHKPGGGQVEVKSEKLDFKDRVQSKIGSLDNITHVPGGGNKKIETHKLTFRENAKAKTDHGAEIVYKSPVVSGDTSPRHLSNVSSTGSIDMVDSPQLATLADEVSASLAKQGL
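Tau 2 uM in ThS buffer dispensed; compound added; 60 uM ODS added (finals 1 uM tau, 30 uM ODS); 15 h 37 C; fluor ex450/em510.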
IkB signaling = inhibitors of IkB signaling in ABC-DLBCL cells | ABC-DLBCL IkBa-CBG/CBR dual luciferase ratio, 4 h; response scale: scaled: untreated 0%, proteasome inhibitor 100% | Potency, µM (top dose mostly 57.1 µM), without a hit: top-dose IkBa stabilization activation | hit rate 0.04% among 110,000; active = well fitted curve in the direction sought with a large enough effect in the signal ratio, not every such curve was filed as active; inconclusive = small, poorly fitted or top-dose-only effect, or a change in a side signal; the % refers to the signal ratio;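 note: the direction sought is a rising ratio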
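Luminescence ratio of IκBα-fused green versus native red beetle luciferase in OCI-Ly3 cells, 4 h post-doxycycline with compound; red signal alone, scaled from basal (0%) to zero light (-100%), flagged nonspecific or cytotoxic effects.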
15-hLO inh = inhibitors of human 15-lipoxygenase (ALOX15); purified 15hLO-1, xylenol orange hydroperoxide absorbance; Potency, µM (highest dose often 57.1 µM), without a hit: at the top dose activity change, negative = inhibition, usual class: inhibitors; hit rate 1.4% among 74,000; AID 887; note: % is set by controls: 0 for no effect and ±100 for the full control effect; nearly all actives have a fitted effect of over 55% in size
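Hydroperoxide formed from arachidonic acid (50 uM) by purified human 15hLO-1 (40 nM) oxidizes ferrous iron, and the ferric-xylenol orange complex is read at 573 versus 405 nm. Compounds were preincubated 15 min; reaction ran 6 min at room temperature.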
* hit, by the source's call; i = inactive; ? = inconclusive; . = no result shown; ! = not active in a repeat; [ ] = dose if it differs, or a comment. Unless noted, calls come from the whole dose curve; as a rule, active = well fitted curve in the direction sought with a large enough effect; inconclusive = small, poorly fitted or top-dose-only effect, or another doubt; inactive = no such curve, though single readings can be large; an effect the other way counts as inactive or inconclusive. Potency is the fitted concentration of half-maximal effect.

SMILES | CRE-bla Fsk | Hsp90 Hop PPI | Tau fil binding | IkB signaling | 15-hLO inh
CCc1nc(SCC(=O)N2CCN(c3ccccc3)CC2)c2c(=O)n(C)c(=O)n(C)c2n1 | 25% | 1% | 19% | 3% | -22%
CCCN(CCC)c1nc2ccccc2nc1C(C#N)C(=O)OCCOC (stereo unspecified) | 13µM* | -4% | 1.3µM* | 0% | -3%
Cn1c(=O)c2c(SCC(=O)NCC3CCCO3)nc(-c3cccs3)nc2n(C)c1=O (stereo unspecified) | 12% | -1% | -22% | -1% | 7%
Cc1ccc2[nH]c3c(c2c1)CCC3=O | 2% | 0% | -4% | 0% | -2%
CN(CCOc1ccc(C[C@H](Nc2ccccc2C(=O)c2ccccc2)C(=O)O)cc1)c1ccccn1 | ? | -9% | 40µM*! | ? | 5%
O=C(O)CCC(=O)Nc1ccc2ccccc2c1 | ? | 3%[11 µM] | 6%[11.4 µM] | ? | 0%[11.4 µM]
Nc1c(C(=O)NCCN2CCOCC2)c2nc3ccccc3nc2n1-c1cccc(F)c1 | 7.9µM* | 21% | 22% | -1% | -9%
COc1ccc2c3c(cccc13)NN=C2C | 3% | -19% | 16µM* | 0% | 13µM*
Cc1ccc2[nH]c(-c3cccc(N)c3)cc2c1 | ? | -28% | 10µM* | 1% | -21%
COc1ccc(Oc2ncc3nc(-c4cccc(C#N)c4)c(=O)n(Cc4cccc(OC)c4)c3n2)cc1 | 10% | -7% | 10µM* | 2%[11.4 µM] | -3%
COc1ccc(-c2noc(CNC(=O)c3ccccc3Br)n2)cc1 | . | . | . | -2% | .
Cc1nn(CCCC(=O)Nc2ccccc2C(F)(F)F)c(=O)c2nn(-c3ccccc3)c(C)c12 | . | . | . | 2% | .
Cc1ccc(C(=O)NC2(C(F)(F)F)N=C(c3ccccc3)N(Cc3ccccc3)C2=O)cc1 (stereo unspecified) | . | . | . | -1% | .
CCN(Cc1ccccc1)C(=O)C1CCN(S(=O)(=O)c2c(C)noc2/C=C/c2ccc(C)cc2)CC1 | . | . | . | -1% | .
c1ccc(Cn2nnc3c(N4CCOCC4)ncnc32)cc1 | 10µM* | -2% | -15% | -2% | -9%
COC(=O)c1c(C(=O)OC)c2oc3ccccc3n2c1Cl | 13µM* | -5% | 17% | ? | -1%
Cc1cc(C)c2c(N)c(C(=O)N3CCN(c4ncccn4)CC3)sc2n1 | 13µM* | 0% | 3% | 0% | -2%
N#C/C(=C\N1CCNC1=S)C(=O)c1ccc2ccccc2c1 | 0%[7.6 µM] | -4%[11 µM] | -27%[11.4 µM] | 0%[11.4 µM] | 4%[11.4 µM]
COC(=O)c1ccc(Oc2ccc3nnc(C)n3n2)cc1 | 10% | -3% | -1% | 2% | 4%
COc1ccc(CNC(=O)C(C#N)c2nc3ccccc3nc2N2CCN(C)CC2)cc1 (stereo unspecified) | ? | -8% | 3.2µM* | -1% | -14%
CCCCN(C(=O)c1ccc(Cl)cc1)C1CC2CCC(C1)N2C (stereo unspecified) | -8% | -2%[2.3 µM] | 16µM* | -2% | 0%
CCCSc1nc2c(cnn2-c2ccccc2)c(=O)[nH]1 | -1% | -5% | -12% | -1% | 6%
C[N+](C)(C)CC(=O)N/N=C\c1c(O)ccc2ccccc12 | 12%[7.6 µM] | 3.2µM* | 17%[11.4 µM] | 2%[11.4 µM] | 30%[11.4 µM]
O=c1/c(=C/c2ccccn2)sc2nc3ccccc3n12 | ? | -3%[11 µM] | 0.5µM* | ? | 1%[11.4 µM]
CC(C)Nc1nc(NC(C)C)nc(N(C)C(N)=O)n1 | 10µM* | 2% | 17% | 0% | 1%
SMILES | CRE-bla Fsk | Hsp90 Hop PPI | Tau fil binding | IkB signaling | 15-hLO inh
COc1cccc(C2c3c(oc4cc(C)c(C)cc4c3=O)C(=O)N2CCCN(C)C)c1 (stereo unspecified) | 0% | -3% | -29% | 2% | 10%
CCn1c2ccccc2c2nnc(SCC(=O)NC(C(=O)OC)C(C)C)nc21 (stereo unspecified) | ? | -2% | -9% | 0% | -19%
COc1cccc(-c2nc(NCc3cnc(C)cn3)c3ccccc3n2)c1 | 13µM* | -2% | -5% | -2%[11.4 µM] | -1%
O=C1c2ccccc2C(=O)N1Cc1nc2ccccc2o1 | 3% | -1% | 1% | 0% | 6%
CC(C)CCNC(=O)c1ccc(Cn2c(SCC(=O)NC(C)C)nc3ccccc3c2=O)cc1 | . | . | . | -1% | .
COC(=O)c1ccccc1Nc1cc(C)nc2nc(C)nn12 | 13µM* | -1% | 20% | -4% | 1%

Source: PubChem
